Data as given in PubChem BioAssay (NCI).
Several values for one entry are separate records, joined by “and”; a condition that tells them apart may be missing. Equal entries are not always repeated. The panel holds about 83,000 compounds, 20% with a hit somewhere; the sample as a whole holds those more often.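 Step 1: grow cells in 96-well plates. Step 2: add test compound at a single concentration. Step 3: incubate 48 h. Step 4: record percent growth.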 Activity calls are given as the source filed them. Rule for the calls: active = growth percent below 10; inactive = the rest.

Tested on: HL-60(TB) leukemia
Assay: NCI-60 one-dose screen, 48 h (100 = growth as untreated, 0 = no growth, -100 = all killed)
Conditions: 10 µM unless noted

Compound | growth
COc1cc(NCC(=O)Nc2cc(Nc3ccc(C)cc3)ncn2)c(Cl)c(OC)c1Cl | 77.2% (inactive)
O=C(O)c1ccc(=O)[nH]n1 | 111% (inactive)
COc1ccc2c(c1)C1=NN(C(=O)CO)[C@H](c3ccc(OC(F)(F)F)cc3)[C@@H]1CC2 | 104% (inactive)
Nc1c(C(=O)Nc2cccc3ccccc23)sc2nc3c(cc12)C(=O)CCC3 | 3.95% (active)
CNC(=O)c1ccc(Nc2ncc(C(F)(F)F)c(NCc3nccnc3N(C)S(C)(=O)=O)n2)cc1 | -32.1% (active)
Cc1cc(O)c(C(C)C)cc1N | 83.9% (inactive) and 122% (inactive)
Clc1ccc(Nc2nnc(COc3ccccc3)c3ccccc23)cc1 | -15.7% (active)
CCOC(=O)CC[C@H](NC(=O)c1ccc(NC)c2ccccc12)C(=O)OCC | 105% (inactive)
O[C@@H]1Cc2ccc3ccccc3c2N[C@H](c2ccoc2)C1 | 105% (inactive)
CS(=O)(=O)Nc1cc(-c2ccc3ncnc(Nc4c(Cl)ccc5c4OCO5)c3c2)cnc1Cl | -4.02% (active)
N#Cc1c(N)nc2c(C#N)c(NC(=O)c3ccccc3)nn2c1-c1ccccc1 | 93% (inactive)
Cc1ccc2cccc(Oc3ccc(Nc4ncnc5onc(-c6ccccc6)c45)cc3)c2n1 | 94.9% (inactive)
CCCCOc1ccc(Nc2cc(Cl)ccc2C(=O)O)cn1 | 87.2% (inactive) and 103% (inactive)
COc1ccc(Nc2nc(SCC(C)C)nc(-c3ccc(F)cc3)c2C#N)cc1 | 38.4% (inactive)
COc1ccc(-c2cc(-c3cc(OC)ccc3OC)nc(SCC(=O)c3ccccc3)c2C#N)cc1 | 98.4% (inactive)
NC(=S)N/N=C/Cc1ccccc1 | 47.2% (inactive)
Cc1cccc(Cc2cnc(NC(=O)c3ccc4nnsc4c3)s2)c1 | 94.1% (inactive)
COc1cc(-c2n/c(=C\c3c(O)[nH]c4ccc(Cl)cc34)cc3c2=Nc2ccccc2-3)ccc1F | 96.6% (inactive)
CCNC1(NC#N)CCCCC1 | 96.8% (inactive)
O=C(O)CN(CCN(CC(=O)O)CC(=O)O)CCN(CC(=O)O)CC(=O)O | -51.1% (active) and 109% (inactive) and 94.7% (inactive)

Compound | growth
O=C(O)CCCCCCCCCCCCCCC(=O)O | 102% (inactive)
CN[C@@]12CC3(C=CC(=O)C=C3)O[C@]1(Cc1ccc(OC)cc1)N(C)C(=O)N2 | 0.452% (active)
C=C(C)[C@@H]1CC[C@]2(C(=O)N[C@H](CO)Cc3ccccc3)CC[C@]3(C)[C@H](CC[C@@H]4[C@@]5(C)CCCNC(C)(C)[C@@H]5CC[C@]43C)[C@@H]12 | -73.3% (active)
Cc1ccc(S(=O)(=O)n2ccnc2)cc1 | 124% (inactive)
COc1cc(-c2csc(NC(=O)Nc3cccc(C(F)(F)F)c3)n2)cc(OC)c1OC | 44.6% (inactive)
COc1ccc(-c2nocc2-c2cccs2)cc1 | 115% (inactive)
NC(Cc1ccc(O)cc1)C(=O)N/N=C/c1ccccc1O (stereo not given) | 93.7% (inactive)
Nc1nccc2c1ccn2-c1ccc(NC(=O)Nc2cccc(C(F)(F)F)c2)cc1 | 117% (inactive)
Cc1ccc(NC(=O)COC(=O)c2ccc(S(=O)(=O)N3CCCCCC3)cc2)cc1 | 85.9% (inactive)
CC1(C)CC[C@]2(C(=O)O)CC[C@]3(C)C(=CC[C@@H]4[C@@]5(C)C/C(=C/O)C(=O)C(C)(C)[C@@H]5CC[C@]43C)[C@@H]2C1 | 4.77% (active)
CCOC(=O)c1c(C)oc(C)c(C(=O)OCC)c1=O | 247% (inactive) and 61.2% (inactive)
CC1=C(/C=C/C(C)=C/C=C/C(C)=C/CO)C(C)(C)CCC1 | 103% (inactive)
C/C(=N\NC(=O)c1ccncc1)c1ccccc1O | 5.87% (active) and 2.85% (active)
O=S(=O)(Nc1ccc(F)c(Cl)c1)c1ccc(-c2cnc(C3CC3)o2)cc1 | 8.62% (active)
C[C@]12CC[C@@H]3c4ccc(O)cc4C[C@@H](O)[C@H]3[C@@H]1CC[C@@H]2O | 101% (inactive)
O=c1cc(/C=N\Nc2nc(-c3ccc(Cl)cc3Cl)cs2)c2cc(Cl)ccc2o1 | 92.3% (inactive)
O=C(Cn1c(-c2ccc([N+](=O)[O-])cc2)nc2ccccc21)NNC(=O)c1cccnc1 | 65.9% (inactive)
Cc1nc2sc(C(=O)Nc3ccccc3)c(N)c2cc1C(=O)c1ccccc1 | 21.8% (inactive)
COc1ccc(Cn2cc(Cn3c(=O)c(-c4nc5ccccc5[nH]4)cc4ccccc43)nn2)c(OC)c1OC | 7.75% (active)
FC(F)(F)c1cc(CNc2ncc(Br)c(Cl)n2)cc(C(F)(F)F)c1 | 101% (inactive)
